Laboratory results: PubChem BioAssay AID449762 (Southern Research Specialized Biocontainment Screening …, 2010)
Out of some 330,000 compounds screened, about 1,900 (0.58%) were called active. About 4% were inconclusive and are not listed. No stated cut-off is given here; in the data, inconclusive means inhibition above about 70% without an active follow-up result; inactive means below that. Only a sample is shown. Entries with a potency or affinity are not part of this list.

Test: M. tuberculosis growth inhibition, HTS (AID 449762);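 further: bacterial growth assessed after seven days of incubation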
Conditions: M. tuberculosis H37Rv growth inhibition, 7H9 media; at 25 µM; stronger effect = higher value

**Q.** Which inhibition does the source give for `Cc1cccn2c(=O)c3cc(C(=O)NCCc4ccccc4)c(=N)n(CC4CCCO4)c3nc12` (stereo not given) here?
**A.** 4.7% (inactive)

**Q.** With `FC(F)(F)c1cc(Cl)c2nc(-c3ccccc3)cn2c1` as the compound, how does the inhibition read?
**A.** 4.79% (inactive)

**Q.** For `COc1ccc(N(C(=O)Nc2ccc(Cl)cc2)C2=NCCC2)cc1`, which inhibition is on record?
**A.** 42.5% (inactive)

**Q.** With `O=C(Nc1ccccc1)N(C1=NCCC1)c1ccc(OC(F)F)cc1` as the compound, how does the inhibition read?
**A.** -0.82% (inactive)

**Q.** For `COCC1CCN(C(=O)c2cc(COc3ccc(F)cc3F)on2)C1` (stereo not given), which inhibition is on record?
**A.** -0.65% (inactive)

**Q.** Which inhibition does the source give for `O=C(c1cc(COc2ccc(F)cc2F)on1)N1CC[C@@H]2CCCC[C@H]2C1` here?
**A.** 8.08% (inactive)

**Q.** With `CC(NC(=O)c1cc(F)c(F)cc1Cl)C1CC2CCC1C2` (stereo not given) as the compound, how does the inhibition read?
**A.** 9.14% (inactive)

**Q.** For `O=C(Nc1cccc(F)c1)N1CCN(C/C=C/c2ccccc2)CC1`, which inhibition is on record?
**A.** -4.24% (inactive)

**Q.** Which inhibition does the source give for `Cc1cc(C)cc(NC(=O)N2CCN(C/C=C/c3ccccc3)CC2)c1` here?
**A.** 6.44% (inactive)

**Q.** For `O=C1NC(=O)C2(Cc3ccccc3N3CCCC32)C(=O)N1Cc1ccccc1` (stereo not given), which inhibition is on record?
**A.** -3.61% (inactive)

**Q.** Which inhibition does the source give for `C=CCNC(=O)/C(=C/c1cn(-c2ccccc2)nc1-c1cccc([N+](=O)[O-])c1)NC(=O)c1ccccc1` here?
**A.** 9.03% (inactive)

**Q.** Which inhibition does the source give for `NC(=O)/C(N=Nc1ccccc1)=N/Nc1ccccc1` here?
**A.** 63.8% (inactive)

**Q.** With `O=[N+]([O-])/C(N=Nc1ccccc1)=N\Nc1ccccc1` as the compound, how does the inhibition read?
**A.** -2.92% (inactive)

**Q.** Which inhibition does the source give for `O=C(Cn1nnc(-c2ccc(S(=O)(=O)N3CCCC3)cc2)n1)Nc1ccccc1-n1cccc1` here?
**A.** -4.45% (inactive)

**Q.** Which inhibition does the source give for `CN(CC(=O)Nc1ccc(F)cc1[N+](=O)[O-])Cc1ccccc1` here?
**A.** 6.03% (inactive)

**Q.** Which inhibition does the source give for `Cc1cc(C(=O)O/N=C(\N)c2ccc(C(C)(C)C)cc2)no1` here?
**A.** 0.64% (inactive)

**Q.** Which inhibition does the source give for `CCOC(=O)c1cc(/C(C)=N/OC(=O)c2ccc(Cl)cc2)on1` here?
**A.** 47.9% (inactive)

**Q.** Which inhibition does the source give for `COc1cccc2c(=O)c3c([nH]c12)OC(C)(C)C3` here?
**A.** 1.96% (inactive)

**Q.** For `NC(=O)c1ccsc1NC(=O)c1cc(=O)c2ccccc2o1`, which inhibition is on record?
**A.** 1.83% (inactive)

**Q.** For `CC1=C(C(N)=O)C(c2ccccc2F)NC(=O)N1` (stereo not given), which inhibition is on record?
**A.** -4.59% (inactive)

**Q.** With `O=C(N/N=C/c1ccc(F)cc1)c1cccc(NC(=O)c2ccc(F)cc2)c1` as the compound, how does the inhibition read?
**A.** 9.14% (inactive)

**Q.** Which inhibition does the source give for `CC(NC(=O)COC(=O)c1ccc(Cl)cc1O)c1ccc(F)cc1` (stereo not given) here?
**A.** 2.35% (inactive)

**Q.** With `CC(C)(C)NC(=O)COC(=O)c1cc(Cl)ccc1[N+](=O)[O-]` as the compound, how does the inhibition read?
**A.** -0.3% (inactive)

**Q.** With `CCOC(=O)c1ccc[n+](CC(=O)c2ccc(OC)cc2)c1` as the compound, how does the inhibition read?
**A.** -6.92% (inactive)

**Q.** With `CN(C)/C=C/C(=O)c1ccc([N+](=O)[O-])c(CS(=O)(=O)c2ccccc2)c1` as the compound, how does the inhibition read?
**A.** 4.59% (inactive)

**Q.** Which inhibition does the source give for `Fc1ccc(-c2cc3nc(-c4ccccc4)cc(N4CCOCC4)n3n2)cc1` here?
**A.** -0.86% (inactive)

**Q.** For `OC1CCN(c2cc(-c3ccccc3)nc3cc(-c4ccc(F)cc4)nn23)CC1`, which inhibition is on record?
**A.** 14.2% (inactive)

**Q.** With `O=C(CN1C(=O)S/C(=C\c2ccc(F)cc2)C1=O)Nc1cccc(S(=O)(=O)NCc2ccco2)c1` as the compound, how does the inhibition read?
**A.** -0.96% (inactive)

**Q.** With `C=CCNC(=O)C1CCN(c2cnccn2)CC1` as the compound, how does the inhibition read?
**A.** 1% (inactive)

**Q.** With `Cc1ccnc(NC(=O)C2CCN(S(=O)(=O)c3cccc(C(F)(F)F)c3)CC2)c1` as the compound, how does the inhibition read?
**A.** -6.67% (inactive)

**Q.** Which inhibition does the source give for `Cn1c(O)c(C=Nc2ccc(Br)cc2)sc1=O` here?
**A.** 2% (inactive)

**Q.** With `N=c1oc2ccccc2cc1C(=O)Nc1ccccc1` as the compound, how does the inhibition read?
**A.** -6.06% (inactive)

**Q.** Which inhibition does the source give for `N=c1oc2cc(O)ccc2cc1C(=O)Nc1ccccn1` here?
**A.** 9.75% (inactive)

**Q.** With `O=C(NCc1nnc(SCC(=O)N2CCCC2)o1)c1ccc(F)cc1` as the compound, how does the inhibition read?
**A.** -1.8% (inactive)

**Q.** Which inhibition does the source give for `Cc1cc(C)c(C(=O)N(C)CC2CCCN(CCc3ccccc3F)C2)o1` (stereo not given) here?
**A.** 7.36% (inactive)

**Q.** With `CCOC(=O)C1(CCCc2ccccc2)CCN(C(=O)c2ccoc2)CC1` as the compound, how does the inhibition read?
**A.** 3.78% (inactive)

**Q.** For `CC(=O)Nc1cn(-c2ccccc2)nc1-c1ccccc1`, which inhibition is on record?
**A.** 8.61% (inactive)

**Q.** With `O=C(Nc1cn(-c2ccccc2)nc1-c1ccc(Cl)cc1)c1ccccc1` as the compound, how does the inhibition read?
**A.** 12.2% (inactive)

**Q.** For `Oc1cc(NCCc2cccnc2)cc2cccnc12`, which inhibition is on record?
**A.** 11.9% (inactive)

**Q.** With `NS(=O)(=O)c1cccc(NC(=O)c2ccc3nc[nH]c3c2)c1` as the compound, how does the inhibition read?
**A.** 1.29% (inactive)

**Q.** For `CC(C)c1ccc(NC(=O)C2CSC3(C)CCC(=O)N23)cc1` (stereo not given), which inhibition is on record?
**A.** 5.83% (inactive)

**Q.** With `CC12CCC(=O)N1C(C(=O)Nc1ccc(F)cc1)CS2` (stereo not given) as the compound, how does the inhibition read?
**A.** -9.52% (inactive)

**Q.** Which inhibition does the source give for `Cc1ccc(CNC(=O)c2ccc(N3CCC4(CC3)CC(c3ccccc3)=NO4)c(NC(=O)c3ccc(Br)cc3)c2)cc1` here?
**A.** -2.65% (inactive)

**Q.** For `Cc1[nH]c(=O)[nH]c(=O)c1/C=C/C(=O)O`, which inhibition is on record?
**A.** -3.99% (inactive)

**Q.** With `Nc1c(C(=O)OCC(=O)NCc2ccccc2)[nH]c(=O)[nH]c1=O` as the compound, how does the inhibition read?
**A.** 1.89% (inactive)

**Q.** Which inhibition does the source give for `COc1ccc(-c2cc(C(F)F)n3ncc(C(=O)N4CCc5ccccc5C4)c3n2)cc1` here?
**A.** 15.6% (inactive)

**Q.** With `Cc1cc(C(F)F)n2ncc(C(=O)N3CCc4ccccc4C3)c2n1` as the compound, how does the inhibition read?
**A.** -2.51% (inactive)

**Q.** For `CCN(CC(=O)Nc1c(F)cccc1F)C(=O)c1ccc2c(c1)OCO2`, which inhibition is on record?
**A.** -12.6% (inactive)

**Q.** With `COc1ccc(S(=O)(=O)CC(O)CN2CCCC2=O)cc1` (stereo not given) as the compound, how does the inhibition read?
**A.** -0.37% (inactive)

**Q.** Which inhibition does the source give for `COc1cccc(N2C(=O)CN(Cc3ccc(OC)c(OC)c3)C2=S)c1` here?
**A.** 2.7% (inactive)

**Q.** With `C/C(CC1CC2=C(CC1(C)C)C(C)(C)CCC2)=N\NC(N)=S` (stereo not given) as the compound, how does the inhibition read?
**A.** -0.2% (inactive)

**Q.** Which inhibition does the source give for `CC1=C(CC/C(C)=N/NC(N)=S)C(C)(C)CCC1` here?
**A.** 12% (inactive)

**Q.** With `CC(C)n1ncc2c(C(=O)Nc3ccc(S(C)(=O)=O)cc3)cc(C3CC3)nc21` as the compound, how does the inhibition read?
**A.** 2.05% (inactive)

**Q.** For `CCn1c(=O)cc(SCC(=O)Nc2ccc(OC)c(OC)c2)c2ccccc21`, which inhibition is on record?
**A.** -7.13% (inactive)

**Q.** With `Cc1cc(C)cc(NC(=S)N2CCC(NC(=O)C3CCCCC3)CC2)c1` as the compound, how does the inhibition read?
**A.** -1.01% (inactive)

**Q.** For `CCOP(=O)(OCC)C(O)c1cc(OC)c(OC)c(OC)c1` (stereo not given), which inhibition is on record?
**A.** 0.28% (inactive)

**Q.** Which inhibition does the source give for `Cc1csc(CNc2ncnc3ccc(-c4cccnc4)cc23)c1` here?
**A.** 2.87% (inactive)

**Q.** Which inhibition does the source give for `Fc1ccc(/C=N/NC2=Nc3cccc4cccc2c34)cc1` here?
**A.** -8.86% (inactive)

**Q.** For `C(=N\NC1=Nc2cccc3cccc1c23)/c1ccccc1`, which inhibition is on record?
**A.** 9.94% (inactive)

**Q.** For `CC(=O)c1c(C)[nH]c(C(=O)Nc2cccc(S(=O)(=O)N3CCOCC3)c2)c1C`, which inhibition is on record?
**A.** -28% (inactive)
